# In the supplement of paper PMC4466140:
# Target: AgAbp1
# Assay: SPOT peptide array binding signal intensity (averaged, normalized) (arbitrary units (background-subtracted, floor 0; scale differs between SH3 domains)); higher = stronger binding of the SH3 domain to the peptide
# Procedure, shortened: (§1)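 Binding signal is given in arbitrary units that differ between domains and is the normalized, background-subtracted spot intensity averaged across replicates. Each GST-SH3 fusion from one of four yeast species was made in E. coli BL21(DE3), purified on glutathione Sepharose and incubated at 10 μg/ml overnight at 4°C on cellulose-bound synthetic 15-mer peptides in which cysteines were replaced by serines. Detection used anti-GST antibody, an HRP anti-mouse secondary and luminol, followed by imaging and Genespotter quantification.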
row,Binder,SPOT peptide array binding signal intensity
1,ATKSASPTLPTRRSR,938

# Target: AgBbc1
# Assay: as above
# Procedure, shortened: as §1
row,Binder,SPOT peptide array binding signal intensity
1,ATKSASPTLPTRRSR,899

# Target: AgBem1-D1
# Assay: as above
# Procedure, shortened: as §1
row,Binder,SPOT peptide array binding signal intensity
1,ATKSASPTLPTRRSR,133

# Target: AgBzz1-D1
# Assay: as above
# Procedure, shortened: as §1
row,Binder,SPOT peptide array binding signal intensity
1,ATKSASPTLPTRRSR,99.5

# Target: AgBzz1-D2
# Assay: as above
# Procedure, shortened: as §1
row,Binder,SPOT peptide array binding signal intensity
1,ATKSASPTLPTRRSR,45

# Target: AgCyk3
# Assay: as above
# Procedure, shortened: as §1
row,Binder,SPOT peptide array binding signal intensity
1,ATKSASPTLPTRRSR,2

# Target: AgFus1
# Assay: as above
# Procedure, shortened: as §1
row,Binder,SPOT peptide array binding signal intensity
1,ATKSASPTLPTRRSR,28

# Target: AgHof1
# Assay: as above
# Procedure, shortened: as §1
row,Binder,SPOT peptide array binding signal intensity
1,ATKSASPTLPTRRSR,180

# Target: AgHse1
# Assay: as above
# Procedure, shortened: as §1
row,Binder,SPOT peptide array binding signal intensity
1,ATKSASPTLPTRRSR,114

# Target: AgLsb1
# Assay: as above
# Procedure, shortened: as §1
row,Binder,SPOT peptide array binding signal intensity
1,ATKSASPTLPTRRSR,18.5

# Target: AgLsb4
# Assay: as above
# Procedure, shortened: as §1
row,Binder,SPOT peptide array binding signal intensity
1,ATKSASPTLPTRRSR,1800

# Target: AgMyo5
# Assay: as above
# Procedure, shortened: as §1
row,Binder,SPOT peptide array binding signal intensity
1,ATKSASPTLPTRRSR,5.5

# Target: AgNbp2
# Assay: as above
# Procedure, shortened: as §1
row,Binder,SPOT peptide array binding signal intensity
1,ATKSASPTLPTRRSR,39.5

# Target: AgRvs167
# Assay: as above
# Procedure, shortened: as §1
row,Binder,SPOT peptide array binding signal intensity
1,ATKSASPTLPTRRSR,192

# Target: AgSho1
# Assay: as above
# Procedure, shortened: as §1
row,Binder,SPOT peptide array binding signal intensity
1,ATKSASPTLPTRRSR,≤ 0

# Target: AgSla1-D1-D2
# Assay: as above
# Procedure, shortened: as §1
row,Binder,SPOT peptide array binding signal intensity
1,ATKSASPTLPTRRSR,74.5

# Target: AgSla1-D3
# Assay: as above
# Procedure, shortened: as §1
row,Binder,SPOT peptide array binding signal intensity
1,ATKSASPTLPTRRSR,11.8

# Target: CaAbp1-D1
# Assay: as above
# Procedure, shortened: as §1
row,Binder,SPOT peptide array binding signal intensity
1,ATKSASPTLPTRRSR,434

# Target: CaAbp1-D2
# Assay: as above
# Procedure, shortened: as §1
row,Binder,SPOT peptide array binding signal intensity
1,ATKSASPTLPTRRSR,1090

# Target: CaBbc1
# Assay: as above
# Procedure, shortened: as §1
row,Binder,SPOT peptide array binding signal intensity
1,ATKSASPTLPTRRSR,986

# Target: CaBem1-D1
# Assay: as above
# Procedure, shortened: as §1
row,Binder,SPOT peptide array binding signal intensity
1,ATKSASPTLPTRRSR,51

# Target: CaBzz1-D1
# Assay: as above
# Procedure, shortened: as §1
row,Binder,SPOT peptide array binding signal intensity
1,ATKSASPTLPTRRSR,223

# Target: CaBzz1-D2
# Assay: as above
# Procedure, shortened: as §1
row,Binder,SPOT peptide array binding signal intensity
1,ATKSASPTLPTRRSR,195

# Target: CaCyk3
# Assay: as above
# Procedure, shortened: as §1
row,Binder,SPOT peptide array binding signal intensity
1,ATKSASPTLPTRRSR,56

# Target: CaFus1
# Assay: as above
# Procedure, shortened: as §1
row,Binder,SPOT peptide array binding signal intensity
1,ATKSASPTLPTRRSR,35

# Target: CaHof1
# Assay: as above
# Procedure, shortened: as §1
row,Binder,SPOT peptide array binding signal intensity
1,ATKSASPTLPTRRSR,4

# Target: CaHse1
# Assay: as above
# Procedure, shortened: as §1
row,Binder,SPOT peptide array binding signal intensity
1,ATKSASPTLPTRRSR,8.75

# Target: CaLsb1
# Assay: as above
# Procedure, shortened: as §1
row,Binder,SPOT peptide array binding signal intensity
1,ATKSASPTLPTRRSR,0.75

# Target: CaLsb4
# Assay: as above
# Procedure, shortened: as §1
row,Binder,SPOT peptide array binding signal intensity
1,ATKSASPTLPTRRSR,6350

# Target: CaMyo5
# Assay: as above
# Procedure, shortened: as §1
row,Binder,SPOT peptide array binding signal intensity
1,ATKSASPTLPTRRSR,6

# Target: CaNbp2
# Assay: as above
# Procedure, shortened: as §1
row,Binder,SPOT peptide array binding signal intensity
1,ATKSASPTLPTRRSR,77

# Target: CaRvs167
# Assay: as above
# Procedure, shortened: as §1
row,Binder,SPOT peptide array binding signal intensity
1,ATKSASPTLPTRRSR,607

# Target: CaRvs167-3
# Assay: as above
# Procedure, shortened: as §1
row,Binder,SPOT peptide array binding signal intensity
1,ATKSASPTLPTRRSR,9.25

# Target: CaSho1
# Assay: as above
# Procedure, shortened: as §1
row,Binder,SPOT peptide array binding signal intensity
1,ATKSASPTLPTRRSR,23

# Target: CaSla1-D1-D2
# Assay: as above
# Procedure, shortened: as §1
row,Binder,SPOT peptide array binding signal intensity
1,ATKSASPTLPTRRSR,1430

# Target: CaSla1-D3
# Assay: as above
# Procedure, shortened: as §1
row,Binder,SPOT peptide array binding signal intensity
1,ATKSASPTLPTRRSR,1.75

# Target: ScAbp1
# Assay: as above
# Procedure, shortened: as §1
row,Binder,SPOT peptide array binding signal intensity
1,ATKSASPTLPTRRSR,192

# Target: ScBbc1
# Assay: as above
# Procedure, shortened: as §1
row,Binder,SPOT peptide array binding signal intensity
1,ATKSASPTLPTRRSR,405

# Target: ScBem1-D1
# Assay: as above
# Procedure, shortened: as §1
row,Binder,SPOT peptide array binding signal intensity
1,ATKSASPTLPTRRSR,30

# Target: ScBzz1-D1
# Assay: as above
# Procedure, shortened: as §1
row,Binder,SPOT peptide array binding signal intensity
1,ATKSASPTLPTRRSR,95

# Target: ScBzz1-D2
# Assay: as above
# Procedure, shortened: as §1
row,Binder,SPOT peptide array binding signal intensity
1,ATKSASPTLPTRRSR,52

# Target: ScCyk3
# Assay: as above
# Procedure, shortened: as §1
row,Binder,SPOT peptide array binding signal intensity
1,ATKSASPTLPTRRSR,32

# Target: ScFus1
# Assay: as above
# Procedure, shortened: as §1
row,Binder,SPOT peptide array binding signal intensity
1,ATKSASPTLPTRRSR,14

# Target: ScHof1
# Assay: as above
# Procedure, shortened: as §1
row,Binder,SPOT peptide array binding signal intensity
1,ATKSASPTLPTRRSR,3.5

# Target: ScHse1
# Assay: as above
# Procedure, shortened: as §1
row,Binder,SPOT peptide array binding signal intensity
1,ATKSASPTLPTRRSR,172

# Target: ScLsb1
# Assay: as above
# Procedure, shortened: as §1
row,Binder,SPOT peptide array binding signal intensity
1,ATKSASPTLPTRRSR,651

# Target: ScLsb2
# Assay: as above
# Procedure, shortened: as §1
row,Binder,SPOT peptide array binding signal intensity
1,ATKSASPTLPTRRSR,13.5

# Target: ScLsb3
# Assay: as above
# Procedure, shortened: as §1
row,Binder,SPOT peptide array binding signal intensity
1,ATKSASPTLPTRRSR,5480

# Target: ScLsb4
# Assay: as above
# Procedure, shortened: as §1
row,Binder,SPOT peptide array binding signal intensity
1,ATKSASPTLPTRRSR,2750

# Target: ScMyo3
# Assay: as above
# Procedure, shortened: as §1
row,Binder,SPOT peptide array binding signal intensity
1,ATKSASPTLPTRRSR,1.5

# Target: ScMyo5
# Assay: as above
# Procedure, shortened: as §1
row,Binder,SPOT peptide array binding signal intensity
1,ATKSASPTLPTRRSR,5

# Target: ScNbp2
# Assay: as above
# Procedure, shortened: as §1
row,Binder,SPOT peptide array binding signal intensity
1,ATKSASPTLPTRRSR,63.5

# Target: ScPex13
# Assay: as above
# Procedure, shortened: as §1
row,Binder,SPOT peptide array binding signal intensity
1,ATKSASPTLPTRRSR,511

# Target: ScRvs167
# Assay: as above
# Procedure, shortened: as §1
row,Binder,SPOT peptide array binding signal intensity
1,ATKSASPTLPTRRSR,1320

# Target: ScSho1
# Assay: as above
# Procedure, shortened: as §1
row,Binder,SPOT peptide array binding signal intensity
1,ATKSASPTLPTRRSR,65.5

# Target: ScSla1-D1-D2
# Assay: as above
# Procedure, shortened: as §1
row,Binder,SPOT peptide array binding signal intensity
1,ATKSASPTLPTRRSR,726

# Target: ScSla1-D3
# Assay: as above
# Procedure, shortened: as §1
row,Binder,SPOT peptide array binding signal intensity
1,ATKSASPTLPTRRSR,25.8

# Target: SpAbp1-D1
# Assay: as above
# Procedure, shortened: as §1
row,Binder,SPOT peptide array binding signal intensity
1,ATKSASPTLPTRRSR,356

# Target: SpBbc1
# Assay: as above
# Procedure, shortened: as §1
row,Binder,SPOT peptide array binding signal intensity
1,ATKSASPTLPTRRSR,27

# Target: SpBzz1-D1
# Assay: as above
# Procedure, shortened: as §1
row,Binder,SPOT peptide array binding signal intensity
1,ATKSASPTLPTRRSR,366

# Target: SpBzz1-D2
# Assay: as above
# Procedure, shortened: as §1
row,Binder,SPOT peptide array binding signal intensity
1,ATKSASPTLPTRRSR,1

# Target: SpCyk3
# Assay: as above
# Procedure, shortened: as §1
row,Binder,SPOT peptide array binding signal intensity
1,ATKSASPTLPTRRSR,3

# Target: SpHof1
# Assay: as above
# Procedure, shortened: as §1
row,Binder,SPOT peptide array binding signal intensity
1,ATKSASPTLPTRRSR,732

# Target: SpHof1-2
# Assay: as above
# Procedure, shortened: as §1
row,Binder,SPOT peptide array binding signal intensity
1,ATKSASPTLPTRRSR,83

# Target: SpHof1-3
# Assay: as above
# Procedure, shortened: as §1
row,Binder,SPOT peptide array binding signal intensity
1,ATKSASPTLPTRRSR,110

# Target: SpHse1
# Assay: as above
# Procedure, shortened: as §1
row,Binder,SPOT peptide array binding signal intensity
1,ATKSASPTLPTRRSR,77

# Target: SpLsb1
# Assay: as above
# Procedure, shortened: as §1
row,Binder,SPOT peptide array binding signal intensity
1,ATKSASPTLPTRRSR,90

# Target: SpLsb4
# Assay: as above
# Procedure, shortened: as §1
row,Binder,SPOT peptide array binding signal intensity
1,ATKSASPTLPTRRSR,7440

# Target: SpMyo1
# Assay: as above
# Procedure, shortened: as §1
row,Binder,SPOT peptide array binding signal intensity
1,ATKSASPTLPTRRSR,46.8

# Target: SpNbp2
# Assay: as above
# Procedure, shortened: as §1
row,Binder,SPOT peptide array binding signal intensity
1,ATKSASPTLPTRRSR,21.5

# Target: SpPex13
# Assay: as above
# Procedure, shortened: as §1
row,Binder,SPOT peptide array binding signal intensity
1,ATKSASPTLPTRRSR,17

# Target: SpRvs167
# Assay: as above
# Procedure, shortened: as §1
row,Binder,SPOT peptide array binding signal intensity
1,ATKSASPTLPTRRSR,2470

# Target: SpSla1-D1-D2
# Assay: as above
# Procedure, shortened: as §1
row,Binder,SPOT peptide array binding signal intensity
1,ATKSASPTLPTRRSR,334

# Target: SpSla1-D3
# Assay: as above
# Procedure, shortened: as §1
row,Binder,SPOT peptide array binding signal intensity
1,ATKSASPTLPTRRSR,≤ 0
